Where “and” joins values, the source holds several entries; their conditions need not be identical. Identical values can stand only once. More than one record can exist for a structure, and the calls need not agree. Calls of active or inactive are those of the source. Rule for the calls: active = hit-call score of the fitted dose curve at least 0.9, where 1 is the maximum; inactive = score below 0.9.
Columns and labels:
[1] = read-out: Interleukin-8 (IL8), CXCL8 (gene 3576); assay: BSK_BE3C_IL8: BioMAP Diversity Plus: BE3C Assay for Interleukin-8 (IL8) Biomarker Activity (AID 2284280); conditions: primary human bronchial epithelial cells
How it was run: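 Dose human bronchial epithelial cells with chemical; incubate 24 h; quantify IL-8 by ELISA; fit response upward versus DMSO controls.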

[2] = read-out: Epidermal growth factor receptor (EGFR), EGFR (gene 1956); assay: BSK_BE3C_EGFR: BioMAP Diversity Plus: BE3C Assay for Epidermal growth factor receptor (EGFR) Biomarker Activity (AID 2284281); conditions: primary human bronchial epithelial cells
How it was run: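 ELISA read-out of EGFR levels on human bronchial epithelial primary cells collected 24 h post-dosing. DMSO served as negative control and baseline for gain-of-signal fitting.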

KRT18 (gene 3875) = assay: BSK_BE3C_Keratin818: BioMAP Diversity Plus: BE3C Assay for Keratin 818 Biomarker Activity (AID 2284282); conditions: primary human bronchial epithelial cells
How it was run: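 ELISA readout of Keratin 8/18 in human primary bronchial epithelial cultures after 24 h chemical exposure, DMSO baseline. Parallel SRB staining (0.1%, TCA-fixed, 560 nm) served as cytotoxicity check.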

[3] = read-out: Matrix Metallopeptidase 9 (MMP9), MMP9 (gene 4318); assay: BSK_BE3C_MMP9: BioMAP Diversity Plus: BE3C Assay for Matrix Metallopeptidase 9 (MMP9) Biomarker Activity (AID 2284283); conditions: primary human bronchial epithelial cells
How it was run: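 MMP9 is measured by ELISA after a 24 h compound exposure of primary human bronchial epithelial cultures. Parallel SRB staining gives overt cytotoxicity. Values fitted in the positive direction against DMSO.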

[4] = read-out: Plasminogen activator inhibitor-1 (PAI1), SERPINE1 (gene 5054); assay: BSK_CASM3C_PAI1: BioMAP Diversity Plus: CASM3C Assay for Plasminogen activator inhibitor-1 (PAI1) Biomarker Activity (AID 2284284); conditions: primary human coronary artery smooth muscle cells;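 note: PAI-1 protein level measured by ELISA 24 h after dosing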
[5] = read-out: Monocyte Chemoattractant Protein-1 (MCP1), CCL2 (gene 6347); assay: BSK_hDFCGF_MCP1: BioMAP Diversity Plus: hDFCGF Assay for Monocyte Chemoattractant Protein-1 (MCP1) Biomarker Activity (AID 2284285); conditions: primary human foreskin fibroblasts
How it was run: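 MCP-1 ELISA readout was taken 24 hours after dosing primary human dermal fibroblasts in the hDFCGF system, with DMSO as baseline. Parallel sulforhodamine B staining of total protein tracked overt cytotoxicity.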

[6] = read-out: Vascular cell adhesion molecule 1 (VCAM1), VCAM1 (gene 7412); assay: BSK_IMphg_VCAM1: BioMAP Diversity Plus: IMphg Assay for Vascular cell adhesion molecule 1 (VCAM1) Biomarker Activity (AID 2284286); conditions: primary human endothelial cells with macrophages
How it was run: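 ELISA read-out of VCAM-1 on venular endothelial cell/macrophage co-cultures at 24 h post-treatment, with DMSO as baseline and positive-direction fitting. Parallel sulforhodamine B total-protein staining (560 nm) served as the overt cytotoxicity measure.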

[7] = read-out: Intercellular Adhesion Molecule 1 (ICAM1), ICAM1 (gene 3383); assay: BSK_hDFCGF_ICAM1: BioMAP Diversity Plus: hDFCGF Assay for Intercellular Adhesion Molecule 1 (ICAM1) Biomarker Activity (AID 2284287); conditions: primary human foreskin fibroblasts
How it was run: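 ICAM-1 ELISA readout 24 h after dosing, DMSO as baseline, in human dermal foreskin fibroblast cultures. Cytotoxicity checked in parallel wells by SRB staining (0.1% SRB, 10% TCA fixation, 560 nm).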

CD40, CD40 (gene 958) = assay: BSK_IMphg_CD40: BioMAP Diversity Plus: IMphg Assay for CD40 Biomarker Activity (AID 2284288); conditions: primary human endothelial cells with macrophages
How it was run: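 ELISA read-out of cell-surface CD40 at 24 h in human venular endothelial cell/macrophage co-cultures. Activity fitted in the positive direction against DMSO; parallel SRB staining (560 nm) gauges overt cytotoxicity.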

[8] = read-out: TIMP metallopeptidase inhibitor 2 (TIMP2), TIMP2 (gene 7077); assay: BSK_hDFCGF_TIMP2: BioMAP Diversity Plus: hDFCGF Assay for TIMP metallopeptidase inhibitor 2 (TIMP2) Biomarker Activity (AID 2284289); conditions: primary human foreskin fibroblasts
How it was run: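 Primary human foreskin fibroblasts in the hDFCGF system, dosed for 24 h; TIMP-2 level measured by ELISA, fitted in the positive direction against DMSO; cytotoxicity checked in parallel by sulforhodamine B total protein staining.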

Measured: AC50

O=S(=O)(O)C(F)(F)C(F)(F)C(F)(F)C(F)(F)C(F)(F)C(F)(F)F
inactive: all assays above

O=C(O)C(F)(F)C(F)(F)C(F)(F)C(F)(F)C(F)(F)C(F)(F)C(F)(F)C(F)(F)C(F)(F)F
inactive: [2] | KRT18 (gene 3875) | [4]
active: [1] 10.1 µM and 14.2 µM | [2] 7.27 µM | KRT18 (gene 3875) 14.5 µM | [3] 15.1 µM and 17.4 µM | [5] 56.1 µM and 56.6 µM | [6] 54.8 µM and 26.9 µM | [7] 49.8 µM and 49 µM | CD40, CD40 (gene 958) 45.9 µM and 42.3 µM | [8] 11.2 µM and 19.7 µM

NS(=O)(=O)C(F)(F)C(F)(F)C(F)(F)C(F)(F)C(F)(F)C(F)(F)C(F)(F)C(F)(F)F
active: [1] 24.3 µM and 11.4 µM | [2] 25.1 µM and 38 µM | KRT18 (gene 3875) 46.9 µM and 48 µM | [3] 30 µM | [5] 21.7 µM and 17.3 µM | [6] 47.3 µM and 56.6 µM | [7] 12.1 µM and 15.7 µM | CD40, CD40 (gene 958) 31.8 µM and 25.7 µM | [8] 53.9 µM and 52.3 µM
inactive: [4]

COc1ccc(O)c(C(C)(C)C)c1
not listed: [6] | CD40, CD40 (gene 958)
inactive: all other assays above

O=C(O)C(F)(F)C(F)(F)C(F)(F)C(F)(F)C(F)(F)C(F)(F)C(F)(F)C(F)(F)F
active: [1] 23.3 µM and 24.3 µM | KRT18 (gene 3875) 30 µM and 47.6 µM | [3] 54 µM and 56.6 µM | [6] 30 µM | CD40, CD40 (gene 958) 30 µM and 44.9 µM
inactive: [2] | [4] | [5] | [6] | [7] | [8]

O=C(O)C(F)(F)C(F)(F)C(F)(F)C(F)(F)C(F)(F)F
inactive: all assays above

O=S(=O)(O)C(F)(F)C(F)(F)C(F)(F)C(F)(F)F
inactive: all assays above

From PubChem BioAssay (EPA / NIEHS)
